Out of some 48,000 compounds screened, about 13,000 (27%) showed an effect of 50% or more. This is one part of the list.
Each compound was assayed on Wolbachia pipientis (assay: Anti-Wolbachia Cell-Based Screen). Conditions: 5 µM.
Type: functional
Parameters: scale not given: in the data most compounds retested in dose-response had high values

Row | SMILES | Percent Effect
1 | CC(C)COC(C)C(=O)N1CCCCCC1 (stereo not given) | -3.624%
2 | CCC1CN(CCCNS(C)(=O)=O)c2ccccc2O1 (stereo not given) | -7.766%
3 | CC(C)CS(=O)(=O)Nc1ccc2c(c1)OCC(C)(C)C(=O)N2C | 141.6%
4 | COCCNC(=O)Cn1cc(OCc2ccccc2)c(=O)cc1CO | 143.5%
5 | CNC(=O)CN1CCO[C@H]2CN(CC3CCOCC3)C[C@H]21.O=C(O)C(F)(F)F.O=C(O)C(F)(F)F | -17.71%
6 | C[C@H]1C[C@@H]2CCN(C(=O)c3ccncn3)C[C@H]2O1 | 15.39%
7 | CC(NCCN1CCC(N(C)C)CC1)c1ccc(F)cc1N(C)C (stereo not given) | -1.854%
8 | O=C(NC1CC1)c1ccnc(N2CCOC(c3ccc(Cl)cc3)C2)c1 (stereo not given) | -21.25%
9 | CCC[C@H]1CN(Cc2ccc3c(c2)OCCO3)C[C@@H]1NC(=O)COC | -19.75%
10 | O=S(=O)(CCCN1CCCCC1Cn1cncn1)c1ccccc1 (stereo not given) | 108.5%
11 | c1ccc(-c2cc(CN3CCCC(Cn4cncn4)C3)on2)cc1 (stereo not given) | 156.9%
12 | CC(=O)N1CCC2(C1)c1ccccc1S(=O)(=O)N2CCC(C)C (stereo not given) | 83.1%
13 | CCc1noc(C(C)N2CCN(Cc3cnc(C)cn3)CC2)n1 (stereo not given) | 14.64%
14 | Cl.Cl.O=C(NCc1cncc2c1CCN(C1CCOCC1)C2)c1ccco1 | 116%
15 | O=C(O)C(F)(F)F.O=C1CCC2(CCCN(C(=O)Cc3cccnc3)C2)N1 (stereo not given) | -30.04%
16 | O=C(O)C(F)(F)F.O=C(c1ccco1)N1CCC2(CCCN(c3ncccn3)C2)C1 (stereo not given) | 85.77%
17 | Cc1ccc(CN2CCOCC2)cc1NC(=O)c1ccsc1 | -4.906%
18 | CC(=O)N1CCN(Cc2nnc(C(C)(C)C)o2)CC1 | -8.386%
19 | CC(=O)NCC(=O)N1Cc2cc(-c3cc[nH]n3)ccc2C1c1cnco1 (stereo not given) | -23.15%
20 | Cn1ccnc1-c1cn(CCCc2nnc(N)s2)nn1 | 101%
21 | CCN(CCn1cccn1)Cc1nc(-c2ccc(C)o2)oc1C | 17.65%
22 | CC(C(=O)NCc1ccc(N2CCNC(=O)C2)cc1)n1cncn1 (stereo not given) | -3.383%
23 | CCN(C(=O)NCc1ccc(C)cc1OC)C(C)c1cccnc1 (stereo not given) | 2.223%
24 | CC(C)N(CC(N)=O)CC(=O)NCCc1c(F)cccc1F | 4.922%
25 | CCCC(=O)NCC(=O)NC(c1ccc(Cl)cc1)C(F)(F)F (stereo not given) | -4.192%

From ChEMBL document CHEMBL3988442, “University of Dundee, Small-Polar-MMV Screening Library” (2021)
